Test results: PubChem BioAssay (NCI)
Compounds without any hit were thinned out: in the full panel of roughly 83,000, 20% have a hit.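 How to read the values: 0–100, growth inhibition (40 = 60% inhibited); 0, no net growth; -100 to 0, cell death (-40 = 40% of starting cells died; -100 = all dead).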 Activity calls are given as the source filed them. The calls were made as follows: active = growth percent below 10; inactive = the rest.

System: NCI-H23 lung
Test: NCI-60 one-dose screen, 48 h (100 = growth as untreated, 0 = no growth, -100 = all killed)
Conditions: 10 µM unless noted

| SMILES | growth |
| --- | --- |
| Fc1ccc(-c2nnc(-c3c(-c4ccc(F)cc4)nc4ncccn34)o2)cc1 | 98.2% (inactive) |
| S=c1[nH]nc2sc3ccccc3n12 | 88% (inactive) |
| Clc1ccc2nc(Cl)c3ccccc3c2c1 | 84.6% (inactive) |
| CCOC(Cc1c(N)[nH]c(=S)[nH]c1=O)OCC | 104% (inactive) |
| COc1ccc(-c2nnc(COc3ccc(NC(=O)Nc4cc(C(F)(F)F)cc(C(F)(F)F)c4)cc3F)o2)cc1 | -11% (active) |
| Clc1cccc(Cc2cn3cc(-c4ccccc4)nc3s2)c1 | 62.6% (inactive) |
| ClC1=C(Cl)C(Cl)=C(Cl)C1=C/C=C/c1ccccc1 | -45.9% (active) |
| O=[N+]([O-])c1cnc(Sc2ccncn2)c([N+](=O)[O-])c1 | 103% (inactive) |
| O=C(N1CCC(CN=c2cc3n(-c4ccc(Cl)cc4)c4ccccc4nc-3cc2Nc2ccc(Cl)cc2)CC1)N1CC1 | -58.2% (active) |
| COc1cc(/C=C2\CCC/C(=C\c3ccc(OCC4CO4)c(OC)c3)C2=O)ccc1OCC1CO1 (configuration not stated) | 57.8% (inactive) |
| COc1ccc(-n2nnc(C(=O)O)c2-c2cc(OC)c(OC)c(OC)c2)cc1 | 103% (inactive) |
| Nc1nc(N)c([N+](=O)[O-])c(=O)[nH]1 | 97.8% (inactive) |
| Oc1[nH]c2ccccc2c1/C=c1/ccc2c(c1)N=C(c1cc(F)cc(F)c1)N=2 | 64.3% (inactive) |
| O=c1ccn(C2CCCO2)c(=O)[nH]1 (configuration not stated) | 119% (inactive) |
| COc1ccc2nc3cc(Cl)ccc3c(Nc3cc(C(C)C)c(O)cc3C)c2c1 | 40.1% (inactive) |
| COc1ccc(-c2cnnn2-c2cc(OC)c3c(c2)OCO3)cc1 | 26.6% (inactive) |
| CC1=CC(=O)C(C(C)=Nc2ccccc2Cl)C(=O)O1 (configuration not stated) | 142% (inactive) |
| O=[P@@]1(c2ccccc2)O[C@H](COCc2ccccc2)[C@@H](OCc2ccccc2)[C@H](OCc2ccccc2)[C@H]1NCc1ccccc1 | 20.5% (inactive) |
| COc1ccc(-c2noc(N)c2-c2cc(OC)c3c(c2)OCO3)cc1 | 28.1% (inactive) |

| SMILES | growth |
| --- | --- |
| CN(C)c1nc(-c2ccco2)n2nc(-c3ccco3)cc2n1 | 87.9% (inactive) |
| COc1cccc(C2C(C#N)=C(N)Oc3cc(OC)ccc32)c1 (configuration not stated) | 16.2% (inactive) |
| c1cnc2ccc3ncccc3c2c1 | 118% (inactive) |
| O=C(c1ccccc1)c1ccco1 | 99.2% (inactive) |
| CCOC(=O)C1=NN(c2ccc(Cl)cc2)C2C3N(c4ccc(Cl)cc4)N=C(C(=O)OCC)N3c3ccccc3N12 (configuration not stated) | 87% (inactive) |
| Cc1cc(NC(=O)c2ccc(N)cc2)ccc1N=Nc1ccc2c(O)c(N=Nc3ccc(Cl)c(S(=O)(=O)O)c3)c(S(=O)(=O)O)cc2c1 | 69.9% (inactive) |
| O=C(Nc1cccc(C(F)(F)F)c1)Nc1ccc(OCc2nnc(-c3ccc(Cl)cc3)o2)c(F)c1 | 68% (inactive) |
| CCN1C(=O)c2ccc3c4c(ccc(c24)C1=O)C(=O)N(CCCNCc1ccccc1OC)C3=O | -42.7% (active) |
| C=C1c2c(C)nn(-c3ccc(C#CCOC4OC(CO)C(O)C(O)C4O)cc3)c2N(C)C23C[C@H]1C1(C)c4c(C)nn(-c5ccc(C#CCOC6OC(CO)C(O)C(O)C6O)cc5)c4N(C)C(C)(C[C@H]12)C3 (some centres not stated) | 12.4% (inactive) |
| O=C(Nc1ccc(OCc2nnc(-c3ccccc3)o2)c(F)c1)Nc1ccc(Cl)c(C(F)(F)F)c1 | 8.65% (active) |
| O=C(/C=C/c1ccccc1Cl)c1ccc(O)cc1 | 93.7% (inactive) |
| O=C(Nc1ccncc1)C(=O)c1cn(S(=O)(=O)c2cccc(F)c2)c2ccccc12 | 34% (inactive) |
| COc1cc(/C=C/C(=O)c2ccc(F)cc2)ccc1OCCCCCOc1cc2c(cc1OC)C(=O)N1CCCC1C=N2 (configuration not stated) | -32.6% (active) |
| O=C(/C=C/c1ccc(O)c(O)c1)N1CCN(c2ccc(Cl)cc2)CC1 | 62.9% (inactive) |
| O=C(OCCBr)c1ccc(Cl)c([N+](=O)[O-])c1 | 104% (inactive) |
| COc1ccc2c(c1)/C(=C\c1c[nH]c3ccc(F)cc13)C(=O)N2 | 81.4% (inactive) |
| Cc1cc(C(=O)O)c(C)cc1C(=O)O | 107% (inactive) |
| O=C1/C(=N/O)CCc2ccccc21 | 98.1% (inactive) |
